Source: PubChem BioAssay AID1851 (National Center for Advancing Translational Sciences (NCATS), 2009)
Screen size: about 16,000 compounds; about 4,000 (25%) were called active. Not shown: some 26% with an inconclusive outcome. Calls follow the shape of the dose curve; as a rule, active = well fitted curve in the direction sought with a large enough effect; inconclusive = small, poorly fitted or top-dose-only effect, or effect the other way; inactive = no such curve, though single readings can be large or run the other way. These entries were drawn from the full list.

molecular target: Cytochrome P450 2C9 (Homo sapiens) (UniProt P11712); assay: Cytochrome panel assay with activity outcomes; conditions: recombinant CYP, pro-luciferin dealkylation, luminescence, p450-cyp2c9; series mostly up to 57.1 µM
% is scaled to controls: 0 for no effect and ±100 for the full control effect.

Cytochrome P450 2C9 (Homo sapiens), sequence (P11712 whole entry, looked up): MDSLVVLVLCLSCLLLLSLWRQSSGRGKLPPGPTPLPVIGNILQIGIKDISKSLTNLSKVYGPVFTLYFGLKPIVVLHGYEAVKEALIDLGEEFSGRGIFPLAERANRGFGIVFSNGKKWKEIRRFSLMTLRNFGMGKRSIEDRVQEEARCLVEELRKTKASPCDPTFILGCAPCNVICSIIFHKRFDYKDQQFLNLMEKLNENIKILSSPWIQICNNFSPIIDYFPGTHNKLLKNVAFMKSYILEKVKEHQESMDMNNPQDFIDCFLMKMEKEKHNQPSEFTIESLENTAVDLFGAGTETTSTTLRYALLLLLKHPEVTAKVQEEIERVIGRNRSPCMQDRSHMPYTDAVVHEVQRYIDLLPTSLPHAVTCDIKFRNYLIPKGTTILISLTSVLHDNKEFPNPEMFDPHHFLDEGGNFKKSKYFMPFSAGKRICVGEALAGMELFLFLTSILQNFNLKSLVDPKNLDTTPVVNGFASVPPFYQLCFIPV

activity, negative = inhibition, inactive:
CNc1ncncc1-c1ccccc1C(F)(F)F 4.51% [at 2.29 µM]
c1nc(NC2CCNCC2)c2cc(-c3ccc4c(c3)OCO4)ccc2n1 28.6% [at 2.29 µM]
Nc1nccc(Nc2ccc(S(N)(=O)=O)cc2)n1 -3.1% [at 11.4 µM]
COCCNc1ncnc2ccc(-c3cccc(OC)c3)cc12 26.2% [at 2.29 µM]
Cn1c(=O)c2[nH]c(COCc3nc4c([nH]3)c(=O)n(C)c(=O)n4C)nc2n(C)c1=O 7.37% [at 11.4 µM]
CN(C)Cc1ccc(C(C)(C)C)cc1-c1cc(C(C)(C)C)ccc1CN(C)C 4.33% [at 11.4 µM]
CO[C@@H]1COC(=O)C/C=C\[C@@H](C)COC(=O)[C@H](COCc2ccccc2)NC(=O)C/C=C\[C@H]1C -9.13% [at 11.4 µM]
O=C1[C@H]2CCn3c(=O)n(-c4ccccc4)c(=O)n3[C@H]2[C@H](O)[C@H]2O[C@@H]12 -4.73% [at 11.4 µM]
COc1ccc(CNc2ncnc3ccc(-c4c(C)noc4C)cc23)c(OC)c1 -23.3% [at 2.29 µM]
COc1cccc([C@H]2Oc3ccc(OC)cc3/C(=N\OC[C@@H](O)[C@@H]3O[C@@H]4OC(C)(C)O[C@@H]4[C@H]3O)[C@@H]2O)c1 -20.5% [at 11.4 µM]
c1ccc(/C(=N/Nc2nc3ccccc3s2)c2ccccn2)cc1 -23.7% [at 11.4 µM]
c1cncc(CNc2ncncc2-c2cccnc2)c1 4.39% [at 2.29 µM]
COCCNc1ccnc(-c2c(C)noc2C)n1 17.7% [at 2.29 µM]
Cc1cnc(CNc2ncncc2-c2c(C)noc2C)cn1 17.1% [at 2.29 µM]
C[N+]1(CCC[N+]2(C)C[C@H]3[C@H](C2)[C@H]2C=C[C@@H]3CC2)CCOCC1 (stereo partly drawn) -9.72% [at 11.4 µM]

AC50, inactive:
CN(C)CCC=C1c2ccccc2C=Cc2ccccc21
CCn1c(=O)c2[nH]c(-c3ccccc3)nc2n(CC)c1=O
COc1ccc(-n2c(=O)c(C)nc3cnc(N(C)C)nc32)cc1
O=C(Nc1ccccc1)N1CCC2(CCNCC2)CC1
C[C@H](NCCc1ccc(O)cc1)[C@@H](O)c1ccc(O)cc1
C[C@@](N)(Cc1ccc(O)c(O)c1)C(=O)O
COc1ccc2c(c1)N(C[C@@H](C)CN(C)C)c1ccccc1S2
CC(=O)Nc1ccc(N2C(=O)CC(c3ccccc3)CC2=O)cc1
N#Cc1cccc(NC(=O)N2CCCC3(CCN(C(=O)c4cc(C(F)(F)F)cc(C(F)(F)F)c4)CC3)C2)c1
c1cnc(N2CCN(Cc3ccc4c(c3)OCO4)CC2)nc1
NCCNC(=O)c1ccc(Cl)cc1
CC(C)(C)C(=O)NC(=C(Cl)Cl)P(=O)(O)O
CC1(C)NC(=O)N(c2ccc([N+](=O)[O-])c(C(F)(F)F)c2)C1=O
O=C(Nc1cccc(F)c1)N1CC[C@@]2(CCCN(C(=O)c3cnccn3)C2)C1
O=C(O)CCC(=O)N1CCOc2ccc(Cl)cc21
O=C(NCCCN1CCOCC1)c1cc2c(s1)CSC2
COc1cccc(C(c2c(C)[nH]n(-c3ccccc3)c2=O)c2c(C)[nH]n(-c3ccccc3)c2=O)c1O
Cc1ccc(-n2ncc3c(=O)n(CC(=O)NCC4CCCO4)cnc32)cc1 (stereo not drawn)
COc1ccc(C(=O)N2CCC3(CCCN(CC(C)C)C3)CC2)cc1
Cc1cc(NC(=O)CSc2nc3ccsc3c(=O)n2CCCCC(=O)O)no1
CC1=C(C(=O)O)N2C(=O)[C@@H](NC(=O)[C@@H](N)C3=CCC=CC3)[C@@H]2SC1
CCNc1ncc2nc(-c3ccc(Cl)cc3)c(=O)n(Cc3cccc(OC)c3)c2n1
CCOC(=O)CC1C(=O)NCCN1S(=O)(=O)c1ccc(Cl)c(Cl)c1 (stereo not drawn)
O=c1nc(-c2ccccc2)cn[nH]1
O=C(c1ccccc1)c1ccc2n1CC[C@H]2C(=O)O

AC50, active:
CCCCOc1ccc(/C=C/C(=O)NCCc2nc3ccccc3[nH]2)cc1 6.31 µM
COc1cccc(/C=N/NC(=O)C(=O)NCc2cccnc2)c1 22.4 µM
Cc1ccccc1C(C(=O)NCc1ccccc1)N(Cc1ccco1)C(=O)c1ccccn1 (stereo not drawn) 10 µM
O=C(CSCc1cccc(Br)c1)N/N=C/c1ccc2c(c1)OCO2 10 µM
COc1ccccc1CCn1c(=O)c(-c2cccs2)nc2cncnc21 2.51 µM
N#CC(c1ccc(Cl)cc1)c1nc2ccccc2nc1C(F)(F)F (stereo not drawn) 1.41 µM
Cc1sc(NC(=O)C(C)C)c(C(=O)Nc2ccccc2)c1C 12.6 µM
N#Cc1c(NC(=O)C(F)(F)F)sc2c3c(=O)c4ccccc4c(=O)c=3oc3ccccc3c12 0.0501 µM
N#C/C(=N\O)c1nc(-c2ccccc2)cs1 22.4 µM
O=C(c1cccc(F)c1)N1CCC2(CCCN(Cc3ccncc3)C2)CC1 0.631 µM
COC(=O)c1ccc(N2CCN(CC(=O)c3ccc(-c4ccccc4)cc3)CC2)c([N+](=O)[O-])c1 5.01 µM
CCCC(C(=O)Nc1nccs1)c1ccccc1 (stereo not drawn) 12.6 µM
CCOC(=O)n1c(=O)n(Cc2c(Cl)cccc2Cl)c2ccccc21 3.98 µM
CCCCN1C(=O)NC(NC(=O)c2ccco2)(C(F)(F)F)C1=O (stereo not drawn) 12.6 µM
COc1cc(Br)c(C(C)NC(=O)c2cccc(Br)c2)cc1OC (stereo not drawn) 2.82 µM
CC(C)(C)NC(=S)Nc1ccc(Nc2ccccc2)cc1 7.08 µM
N#Cc1cccc(NC(=O)N2CC3(CCN(C(=O)c4cc(C(F)(F)F)cc(C(F)(F)F)c4)CC3)C2)c1 12.6 µM
CC1=CC(C)(C)Nc2ccc(CSc3ccccc3)cc21 0.2 µM
CC(=O)c1cccc(NC(=O)CCC2CCCC2)c1 14.1 µM
Cc1cc2nc(-c3ccc(SCC(=O)N4CCc5ccccc54)nc3)[nH]c2cc1C 3.55 µM
COC(=O)[C@@]1(Cc2ccc(F)cc2)[C@@H]2C(=CC(=O)[C@H]2CC(=O)C(=O)N2CCCC2)CN1C(=O)c1ccccc1 10 µM
Cc1nn(C(C)C(=O)N2CCc3ccccc32)c(C)c1[N+](=O)[O-] (stereo not drawn) 11.2 µM
O=C(C/C=N/OCc1ccc(F)cc1Cl)c1cnc(-c2ccccc2)s1 3.98 µM
